Test results taken from publication PMC5540273 (PLoS ONE, 2017).

What was measured:
Settings in all cases: concentration: 1 μM, replicates: in singlicate; n = 1
MKK7 = system: MKK7
MKNK1 = system: MKNK1
MKNK2 = system: MKNK2
MLCK = system: T1, MLCK
T1 construct: gene MYLK3

MLK1 = system: T2, MLK1
T2 construct: gene MAP3K9

MLK2 = system: MLK2
MLK3 = system: MLK3
MRCKA = system: MRCKA
MRCKB = system: T3, MRCKB
T3 construct: gene CDC42BPB

MST1R = system: MST1R
MST1 = system: T4, MST1
T4 construct: gene STK4

MST2 = system: T5, MST2
T5 construct: gene STK3

MST3 = system: T6, MST3
T6 construct: gene STK24

MST4 = system: MST4
MTOR = system: MTOR
MUSK = system: MUSK
MYLK2 = system: MYLK2
MYLK4 = system: MYLK4
MYLK = system: MYLK
MYO3A = system: MYO3A
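Also: KINOMEscan kinase panel screen.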

Structure (SMILES) | %Inh (MKK7) [%] | %Inh (MKNK1) [%] | %Inh (MKNK2) [%] | %Inh (MLCK) [%] | %Inh (MLK1) [%] | %Inh (MLK2) [%] | %Inh (MLK3) [%] | %Inh (MRCKA) [%] | %Inh (MRCKB) [%] | %Inh (MST1R) [%] | %Inh (MST1) [%] | %Inh (MST2) [%] | %Inh (MST3) [%] | %Inh (MST4) [%] | %Inh (MTOR) [%] | %Inh (MUSK) [%] | %Inh (MYLK2) [%] | %Inh (MYLK4) [%] | %Inh (MYLK) [%] | %Inh (MYO3A) [%]
Cn1cc(-c2ccc3c(c2)CCN3C(=O)Cc2ccccc2Cl)c2c(N)ncnc21 [GSK2608885] | 0 | 7 | 0 | 22 | 32 | 0 | 45 | 84 | 92.2 | 100 | 95.3 | 64 | 30 | 13 | 8 | 29 | 8 | 2 | 12 | 34
CSc1ccc(-c2cc3ncnc(SCC(=O)O)c3s2)cc1 | 0 | 0 | 0 | 3 | 0 | 24 | 0 | 8 | 34 | 36 | 13 | 20 | 22 | 7 | 36 | 0 | 0 | 9 | 0 | 0
Cl.Nc1ncnc2occ(-c3ccc(NC(=O)Nc4cc(C(F)(F)F)ccc4F)cc3)c12 [SB-707548] | 22 | 56 | 98 | 44 | 40 | 65 | 65 | 11 | 0 | 28 | 50 | 26 | 52 | 8 | 16 | 100 | 37 | 26 | 21 | 96.6
N#Cc1ccc(-c2cc(-c3c[nH]nc3-c3ccccn3)ccn2)cc1 [GW693028] | 0 | 7 | 14 | 0 | 0 | 6 | 0 | 0 | 0 | 26 | 4 | 0 | 0 | 0 | 14 | 0 | 0 | 0 | 8 | 15
Cl.Oc1cccc(Nc2ccnc3cc(-c4ccncc4)ccc23)c1 [GW494601] | 0 | 0 | 21 | 0 | 0 | 0 | 1 | 1 | 0 | 36 | 0 | 0 | 13 | 0 | 4 | 0 | 24 | 0 | 95.9 | 40
Fc1ccc(-c2nn3c(OCC(F)(F)F)cccc3c2-c2ccncc2)cc1 [GW514784] | 0 | 0 | 0 | 0 | 0 | 0 | 0 | 24 | 32 | 13 | 0 | 0 | 12 | 0 | 35 | 0 | 1 | 0 | 15 | 72
O=C(Nc1cccc(-c2nn3ncccc3c2-c2ccnc(Nc3cccc(C(F)(F)F)c3)n2)c1)c1c(F)cccc1F [GSK299495] | 0 | 0 | 24 | 11 | 0 | 0 | 0 | 58 | 68 | 44 | 9 | 23 | 0 | 0 | 17 | 26 | 0 | 0 | 11 | 41
CC(C)Oc1ccc2c(-c3ccnc(Nc4ccc(N5CCN(C)CC5)cc4)n3)cnn2n1 [GW696155] | 0 | 37 | 84 | 42 | 0 | 0 | 0 | 35 | 0 | 0 | 0 | 0 | 59 | 16 | 27 | 42 | 61 | 99.6 | 17 | 30
Cc1cccc(-c2nc(-c3ccc(S(C)(=O)=O)cc3)sc2-c2ccncc2)c1 | 20 | 0 | 13 | 0 | 0 | 33 | 27 | 0 | 0 | 23 | 5 | 0 | 5 | 0 | 0 | 0 | 0 | 0 | 6 | 7
O=C(c1ccc(-c2cc(-c3c[nH]nc3-c3ccccn3)ccn2)cc1)N1CCOCC1 [GW812171] | 24 | 0 | 0 | 0 | 0 | 34 | 0 | 1 | 12 | 0 | 4 | 0 | 0 | 0 | 17 | 0 | 0 | 26 | 0 | 6
NS(=O)(=O)CCc1cccc(Nc2nccc(-c3c(-c4cccc(NC(=O)c5c(F)cccc5F)c4)nn4ccccc34)n2)c1 [GSK336735] | 100 | 0 | 0 | 20 | 0 | 3 | 43 | 92.2 | 96.2 | 62 | 94.9 | 74 | 13 | 0 | 8 | 40 | 0 | 0 | 14 | 26
